PKA inh: blocks human protein kinase A activity; PKA Kemptide phosphorylation, Kinase-Glo ATP luminescence; inhibition, % at 6 µM; 65,000 tested, 0.1% active;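 active means inhibition above the screen-wide mean inhibition plus 3 SD, cut at about 21% in these data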
ROCK2 blocker: ROCK2 (human) kinase inhibition | 60,000 tested, 0.35% active | purified ROCK2, Kinase-Glo ATP depletion luminescence | inhibition, % at 6 µM | O75116;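 active means inhibition above the screen-wide mean inhibition plus 3 SD, cut at about 18% in these data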;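 further: plate controls were DMSO wells for no effect and Y-27632 control wells after no-enzyme background subtraction for full effect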
hDAT+cocaine: changed human dopamine transporter uptake under cocaine IC80; Q01959; LLC-PK1 hDAT cells, [14C]-dopamine uptake with cocaine IC80; actives deviate in either direction; B-score at 10 µM; 110,000 tested, 1.3% active; AID 449768;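 active means Z score or B-score, a plate-position-corrected score, falls beyond the plate's 99.7% confidence bounds, in either direction; inactive means both scores lie inside the 99.7% bounds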;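 further: scored against the spread of the other compound wells on the same plate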
JNK3 blocker: inhibitors of human JNK3 kinase | P53779 | purified JNK3 kinase activity, HTS | inhibition, % at 8 µM | 60,000 tested, 0.61% active; in the data active means inhibition above about 17%;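 further: 0% = DMSO and 100% = reference inhibitor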
Target sequence (P53779 whole entry, looked up): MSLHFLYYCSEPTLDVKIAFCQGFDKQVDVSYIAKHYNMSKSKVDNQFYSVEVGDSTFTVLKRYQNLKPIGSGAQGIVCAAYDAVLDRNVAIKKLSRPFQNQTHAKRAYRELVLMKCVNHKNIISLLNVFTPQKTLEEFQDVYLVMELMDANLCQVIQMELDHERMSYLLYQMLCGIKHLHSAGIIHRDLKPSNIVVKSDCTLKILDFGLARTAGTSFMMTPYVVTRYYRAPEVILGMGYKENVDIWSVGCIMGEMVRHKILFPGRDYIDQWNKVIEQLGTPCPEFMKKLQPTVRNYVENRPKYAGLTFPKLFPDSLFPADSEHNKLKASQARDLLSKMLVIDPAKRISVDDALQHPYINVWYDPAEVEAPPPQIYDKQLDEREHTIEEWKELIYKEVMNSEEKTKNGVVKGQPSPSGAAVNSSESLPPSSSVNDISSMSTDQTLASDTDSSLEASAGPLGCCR
D1 allo mod: D1 dopamine receptor (human) allosteric modulation; 58,000 tested, 5.9% active; HEK293 D1, CRE-luciferase, dopamine EC30 potentiation; actives deviate in either direction; B-score at 10 µM; AID 641; P21728;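 active means luminescence count or its row- and column-corrected plate score outside the 99.7% band of the plate's sample wells, on either side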
D1 PAM confirm: D1 receptor (human) allosteric modulation, confirmed | shares compounds with D1 allo mod | HEK293 D1 CRE-luciferase, dopamine EC30 potentiation; active compounds read high | luminescence at 10 µM | 2,200 tested, 88% active | AID 642;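 active means luminescence in either of two replicates above the same-plate mean plus 3 SD of the low-dose dopamine control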
D1 no dopamine: secondary test of D1 modulators: activity without dopamine; shares compounds with D1 allo mod; HEK293 D1 CRE-luciferase, luminescence, no dopamine; active compounds read high; luminescence at 10 µM; 1,900 tested, 0.8% active; AID 646; in the data active means luminescence above about 3900
Isoprot counter: alters isoproterenol CRE-luciferase response in HEK293 cells; shares compounds with D1 allo mod; HEK293 D1 CRE-luciferase, isoproterenol EC30 counter-screen; calls only at 10 µM; 2,200 tested, 63% active; AID 647;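 active means luminescence in either replicate above plate mean of wells with a partly effective reference agonist dose plus 3 SD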;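 further: isoproterenol raises cAMP through native beta-adrenoceptor Gs so signal bypasses D1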
An asterisk follows results filed as active; i = inactive; · = no result given; + = active, no number. Shown is part of a subset that was picked to be rich in hits.

SMILES	PKA inh	ROCK2 blocker	hDAT+cocaine	JNK3 blocker	D1 allo mod	D1 PAM confirm	D1 no dopamine	Isoprot counter
CCN(CC)C(=O)c1[nH]cnc1C(=O)N[C@@H](CC(C)C)C(=O)OCc1ccccc1	·	·	1.16	·	·	·	·	·
N#Cc1ccc(C2=NC(C(F)(F)F)(C(F)(F)F)c3c(n(Cc4ccco4)c(=O)[nH]c3=O)N2)cc1	·	·	-1.83	·	·	·	·	·
CCOc1nc(C)ccc1-c1noc(-c2ccccn2)n1	3.1	-1.0	0.0661	-1.3	8.02*	16720*	1708	+
Cn1c(=O)c2c(nc(SCCCC#N)n2Cc2ccccc2F)n(C)c1=O	-0.4	-0.2	0.0494	0.0	5.22*	15976*	1696	i
COc1cccc(-c2csc3nnc(SCC(=O)c4ccc(NC(C)=O)cc4)n23)c1	8.8	10.0	-1.06	-1.2	2.98*	9644*	1744	+
COc1ccc(N2CCN(Cc3nc4c(c(=O)n(C)c(=O)n4C)n3CCc3ccccc3)CC2)cc1	4.2	4.6	-1.44	-4.9	3.54*	7060	1804	+
COc1cccc(/C=N/n2c(SC)nnc2-c2ccccc2)c1O	14.7	7.2	-0.175	7.0	-2.27	·	·	·
CCOc1ccc(NC(=O)c2oc3ccccc3c2NC(=O)C2CC2)cc1	-4.5	-4.0	·	2.0	-0.387	·	·	·
Cc1ccc(C)c(S(=O)(=O)C(C#N)c2nc3ccccc3nc2N2CCCC2)c1 (configuration not stated)	-3.1	-1.8	0.624	-2.0	-1.84	·	·	·
Cc1cc(Cl)c(S(=O)(=O)NC2CCCCC2)cc1OCC(=O)Nc1nncs1	6.7	5.7	0.179	2.0	-1.85	·	·	·
Cn1c(=O)[nH]c(=O)c2c1nc(N1CCCCC1)n2CCOc1ccccc1	6.3	0.0	0.189	2.5	14*	22140*	1548	+
CCn1cc(Cl)c(C(=O)N2N=C3/C(=C/c4cccs4)CCCC3C2c2cccs2)n1 (configuration not stated)	·	·	1.9	·	·	·	·	·
COc1cccc2c(=O)n(CC(=O)Nc3ccccc3F)ccc12	·	·	-0.111	·	·	·	·	·
COc1ccc(NC(C)=O)cc1NC(=O)CSc1nc2ncccc2[nH]1	3.1	4.8	-0.581	-2.7	-0.193	·	·	·
O=C1CCCC2=C1C(c1ccc(Cl)cc1)N1C(=O)CCSC1=N2 (configuration not stated)	·	·	0.0909	·	·	·	·	·
Cc1cccc(Cn2c(N(C)Cc3ccccc3)nc3c2c(=O)[nH]c(=O)n3C)c1	6.3	4.4	-0.973	3.0	7.98*	19408*	1708	+
C/C(=N\OCC(=O)N/N=C/c1ccccc1O)c1cccs1	·	·	-0.206	·	·	·	·	·
N#CCCn1c2ccccc2c2nc3ccccc3nc21	6.3	-1.1	-0.107	2.4	14.3*	19256*	1672	+
CCOc1ccc(C2CC(c3cccc(C)c3)n3nc(N)nc3N2)cc1 (configuration not stated)	-3.3	2.1	0.716	0.8	4.99*	10456*	·	+
CCCC(=O)Nc1ccc(NC(=O)C2CC2)cn1	7.1	2.2	-0.678	-5.7	5.32*	5976*	1712	i
CSc1nnc(-c2cccs2)n1-c1ccccc1	8.2	6.3	1.61	5.5	3.72*	17328*	1712	+
CC(C)N(Cc1nnc(-c2ccccc2Cl)o1)C(=O)c1cccc(C#N)c1	6.9	·	·	·	·	·	·	·
O=C1c2cccc3c2[C@H](CCC3)CN1[C@@H]1CN2CCC1CC2	·	·	0.00119	·	·	·	·	·
Cc1cc(CN2C(=O)c3ccccc3C2=O)cc(N2CCOCC2)c1	-3.4	0.4	-0.00195	5.2	-1.24	·	·	·
COc1ccc(C(C#N)C2(C)OCCO2)cc1OC (configuration not stated)	8.5	4.3	-0.00484	-1.6	10.2*	10756*	·	+
SMILES	PKA inh	ROCK2 blocker	hDAT+cocaine	JNK3 blocker	D1 allo mod	D1 PAM confirm	D1 no dopamine	Isoprot counter
COc1ccc(Nc2nc3ccccc3nc2C)cc1	3.6	4.1	2.05	0.8	3.12*	8152*	·	i
CC(C)COc1ccc(CSCCNC(=S)Nc2ccccc2)cc1	·	·	0.899	·	·	·	·	·
CCCc1cc(Nc2cccc(OCC)c2)n2ncnc2n1	14.5	5.4	0.199	6.0	3.2*	11224*	1788	+
CCCCCNCc1cccc(Br)c1	·	·	0.33	·	·	·	·	·
CCC1=C(OC(=O)N(CC)CC)N2C(=O)OC(=NCC3CC3)[C@]2(Cc2ccccc2)[C@H]2C1=CC[C@H]1C(=O)N(CC)C(=O)[C@H]12	·	·	0.587	·	·	·	·	·
CCOC(=O)c1c(NC(=O)c2nn(CC)cc2Br)c(C#N)cn1-c1ccccc1	0.9	6.6	1.57	2.3	6.66*	8888*	816	+
COc1ccccc1-c1nnc2n1N=C(c1ccc(O)c(O)c1)CS2	0.7	-13.1	-1.77	-5.3	22.9*	21320*	·	+
Cc1onc(-c2ccccc2Cl)c1C(=O)N1CCc2ccccc2C1	·	·	-0.112	·	·	·	·	·
O=C(NC1CCCC1)c1cnn2c(C(F)(F)F)cc(-c3ccco3)nc12	-0.3	·	0.164	·	3.47	·	·	·
OCCNc1nc(C2CC2)nc2c1nnn2Cc1ccccc1Cl	-4.7	-1.3	-0.456	-2.8	8.9*	14928*	1728	i
CCOC(=O)c1sc(C)c2c1NC1(CCCCC1)NC2=O	12.2	6.3	0.0711	9.6	6.16*	14036*	·	+
Cc1cccc(N(C)C(=O)c2cc3cc4ccc(C)cc4nc3o2)c1	6.5	2.0	-0.783	-5.8	3.38	·	·	·
C/C=C/Cn1c(N(C)Cc2ccccc2)nc2c1c(=O)[nH]c(=O)n2C	7.2	4.7	-0.351	5.6	7.27*	21832*	1976	+
CC(C#N)Sc1nc2ccccc2c(=O)n1-c1ccccc1 (configuration not stated)	8.5	4.4	0.0192	-2.8	9.23*	22624*	1776	+
Brc1ccccc1C1=Nn2c(nnc2-c2ccccc2)SC1	-13.5	-3.5	0.183	-2.6	11.6*	13500*	1464	+
CCC(=O)NC(=S)Nc1cccc(Cl)c1N1CCCCC1	·	·	0.047	·	·	·	·	·
CSc1nc(-c2ccco2)nn1S(=O)(=O)c1ccc(C)cc1	2.0	2.9	-0.541	7.6	6.54*	11872*	·	+
COC(=O)[C@@H]1[C@@H](C#N)C2(c3ccccc3-c3ccccc32)N(c2ccc(Cl)cc2)N1C#N	·	·	0.792	·	·	·	·	·
Cc1ccc(Nc2nc3ccccc3nc2-n2nc(C)cc2C)cc1	·	·	0.0334	·	·	·	·	·
COc1nc(C)ccc1-c1noc(-c2ccncc2)n1	6.9	3.0	-0.709	4.2	6.73*	7856*	1580	i
O=C(OCCCCN1C(=O)c2ccccc2C1=O)c1n[nH]c2ccccc12	4.1	-0.1	-0.151	8.3	5.06*	7836*	1704	i
CCOC(=O)c1ccc(Oc2cc(C)nc(SC)n2)cc1	-0.4	1.7	0.422	-1.4	3.01*	8484*	1628	i
CCN(CC)C(=O)C(Sc1ccccc1)c1ccccc1 (configuration not stated)	·	·	-0.265	·	·	·	·	·
CCOC(=O)CCCCC(=O)c1[nH]c(=O)[nH]c1CSc1nc2ccccc2[nH]1	4.1	5.0	0.329	-41.8	·	·	·	·
CN1CCN(c2nc3c(c(=O)[nH]c(=O)n3C)n2CCSc2ncccn2)CC1	4.3	-7.4	·	3.0	-0.0389	·	·	·
CC(C)Oc1ccc(C2/C(=C(/O)c3ccc(F)cc3)C(=O)C(=O)N2CCCN(C)C)cc1 (configuration not stated)	-0.1	4.0	·	6.7	-0.0115	·	·	·
